# Inconclusive results are not listed. The source made the active and inactive calls. Calls follow the shape of the dose curve; as a rule, active = well fitted cell-killing curve with a large enough effect; inconclusive = small, poorly fitted or top-dose-only effect; inactive = no such curve, though single readings can be large or run the other way.
# Assay: qHTS of pediatric cancer cell lines to identify multiple opportunities for drug repurposing: Confirmatory screen for SK-N-MC cells (AID 1347111);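 also: cells exposed to compound for 48 h before the readout; nearly all actives have a fitted effect of over 70% in size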
# Conditions: SK-N-MC cell viability; series mostly up to 45.9 µM; activity change, negative = cytotoxic: at the top concentration
# From the text: Drug repurposing or repositioning has been offered as a strategy for drug development in oncology programs. This approach has special potential for childhood cancers and other rare or orphan diseases, where the expected return on new drug development has been a disincentive to pharmaceuticals.
# In this project we exploit the poly-pharmacology of drugs to discover new indications via phenotypic screening of a panel of 19 well-characterized cell lines derived from solid tumors seen in children and adolescents. The goal is to identify approved drugs with previously unrecognized anticancer properties that has the potential to reveal new mechanisms and biological processes involved in carcinogenesis or drug resistance. We employed a titration-based paradigm (quantitative high-throughput screening or qHTS), where all compounds were tested at multiple concentrations for their effect on cell viability. Concentration-response curves (CRCs) were derived directly from the primary screen, and both potency and efficacy values were used to identify compounds with robust bioactivity profiles. We screened the NIH Chemical Genomics Center (NCGC) Pharmaceutical Collection (NPC) and Mechanism Interrogation Plate (MIPE) small molecule collections of approved and investigational compounds against these cell lines; and measured metabolically active cells after 48 hours of compound treatment as a proxy for cell viability.
# Assay Submitter: Nathalia J. Martinez, National Center for Advancing Translational Sciences, National Institutes of Health, Rockville, MD, USA; email: natalia.martinez@nih.gov
# [1] Shen, M et al. Quantitative high-throughput phenotypic screening of pediatric cancer cell lines identifies multiple opportunities for drug repurposing. Oncotarget 2017 Dec 19;9(4):4758-4772. PMID 29435139.
# The cells were obtained from University of North Carolina (UNC), Pediatric Preclinical Testing Program (PPT), and Coriell Institute (CI).
# qHTS cell viability assay:
# Cells were assayed in growth media at a density of 500-1,000 cells/well. Five microliters of cells were dispensed into 1,536-well, white, solid-bottom, TC-treated plates (Greiner Bio One) using a multidrop dispenser and incubated at 37 degrees C, 5% CO2, under a humidified atmosphere for 5 hours. Twenty-three nanoliters of compounds and controls (neutral control DMSO or positive control bortezomib at final concentration of 2.3 µM) were subsequently transferred by Kalypsys pintool. For primary screens, the MIPE collection was tested at 11-point dilutions (final concentrations range from 0.78 nM to 46 µM) and the NPC collection at 8-point dilutions (final concentrations range from 0.59nM to 46 µM). Compounds tested in follow-up screens were assayed at 11-point dilutions. Cells were incubated for 48 hours, followed by addition of 3 uL of CellTiter-Glo (Promega). After a 15 min incubation at room temperature, samples were analyzed for luminescence intensity using a ViewLux High-throughput CCD imager equipped with clear filters.
# Potency is read from the fitted curve at half-maximal effect.
SMILES,"activity change, negative = cytotoxic",Potency
CC=C(C)C(=O)O[C@H]1C(C)=C2[C@@H]3OC(=O)[C@@](C)(O)[C@@]3(O)[C@@H](OC(=O)CCC)C[C@](C)(OC(C)=O)[C@@H]2[C@@H]1OC(=O)CCCCCCC,5.86% (inactive),–
C[C@@H]1O[C@@H](O[C@@H]2C=C3CC[C@@H]4[C@@H](CC[C@]5(C)[C@H](c6ccc(=O)oc6)CC[C@@]45O)[C@@]3(C)CC2)[C@H](O)[C@H](O)[C@H]1O,–,32.9 nM (active)
CC[C@@H]1[C@@H](C)O[C@@](O)([C@@H](C)[C@H](O)[C@H](C)[C@H]2OC(=O)C=CC=C[C@@H](C)[C@@H]([C@@H](C)[C@@H](O)[C@H](C)[C@@]3(O)C[C@H](O[C@H]4C[C@H](O)[C@H](O)[C@H](C)O4)[C@H](CC)[C@@H](C)O3)OC(=O)C=CC=C[C@@H]2C)C[C@H]1O[C@H]1C[C@H](O)[C@H](O)[C@H](C)O1,4.69% (inactive),–
Cc1c(C(=O)Nc2cccc(C(F)(F)F)c2)cc(-c2ccccc2)n1CCCN1CCOCC1,–,26900 nM (active)
O=C(Nc1ccncc1)C(=O)c1cn(Cc2ccc(Cl)cc2)c2ccccc12,–,329 nM (active)
CC=C(C)C(=O)N[C@@H](c1ccccc1)[C@@H](O)C(=O)O[C@H]1C[C@@]2(O)[C@@H](OC(=O)c3ccccc3)[C@@H]3[C@]4(OC(C)=O)CO[C@@H]4C[C@H](O)[C@@]3(C)C(=O)[C@H](OC(C)=O)C(=C1C)C2(C)C,–,36.9 nM (active)
COc1cc2cc(c1Cl)N(C)C(=O)C[C@H](OC(=O)C(C)C)[C@]1(C)O[C@H]1[C@H](C)[C@@H]1C[C@@](O)(NC(=O)O1)[C@H](OC)C=CC=C(C)C2,–,1.3 nM (active)
CC(C)N[C@@H]1CCn2c(=O)[nH]c3cccc(c32)[C@@H]1O,–,18500 nM (active)
CC1=C(O)C(=O)C=C2C1=CC=C1[C@@]2(C)CC[C@@]2(C)[C@@H]3C[C@](C)(C(=O)O)CC[C@]3(C)CC[C@]12C,–,1170 nM (active)
CC(C)[C@]12O[C@@H]1[C@@H]1O[C@]13[C@]1(O[C@H]1C[C@@H]1C4=C(CC[C@@]13C)C(=O)OC4)[C@H]2O,–,46.5 nM (active)
O=C(O)CCCOc1ccc(Cl)cc1Cl,–,43400 nM (active)
COc1ccc2c(c1)CN(C)CC2c1ccc(Cl)c(Cl)c1 (centres undefined),–,6570 nM (active)
CCCCCC[C@H]1C(=O)O[C@H](C)[C@H](NC(=O)c2cccc(NC=O)c2O)C(=O)O[C@@H](C)[C@@H]1OC(=O)CC(C)C,–,46.5 nM (active)
CC(=Cc1csc(C)n1)[C@@H]1C[C@H]2O[C@]2(C)CCC[C@H](C)[C@@H](O)[C@@H](C)C(=O)C(C)(C)[C@@H](O)CC(=O)O1,–,5.9 nM (active)
C[C@@H]1CC[C@@]2(OC1)O[C@H]1C[C@H]3[C@@H]4CC=C5C[C@@H](O[C@@H]6O[C@H](CO)[C@@H](O[C@@H]7O[C@@H](C)[C@H](O)[C@@H](O)[C@@H]7O)[C@H](O)[C@@H]6O[C@@H]6O[C@@H](C)[C@H](O)[C@@H](O)[C@@H]6O)CC[C@]5(C)[C@@H]4CC[C@]3(C)[C@@H]1[C@H]2C,–,2330 nM (active)
CC(=Cc1csc(C)n1)[C@@H]1C[C@H]2O[C@@H]2CCC[C@H](C)[C@@H](O)[C@@H](C)C(=O)C(C)(C)[C@@H](O)CC(=O)O1,–,20.8 nM (active)
CC[C@@]1(O)C(=O)OCc2c1cc1n(c2=O)Cc2cc3ccccc3nc2-1,–,29.3 nM (active)
CC(C)(O)C=CC(=O)[C@](C)(O)[C@H]1[C@H](O)C[C@]2(C)[C@@H]3CC=C4[C@@H](C=C(O)C(=O)C4(C)C)[C@]3(C)C(=O)C[C@@]12C,–,147 nM (active)
Cc1ccccc1-n1c(Cn2cnc3c(N)ncnc32)nc2cccc(C)c2c1=O,22.7% (inactive),–
CC(C)(C)C(O)C(Oc1ccc(Cl)cc1)n1cncn1 (centres undefined),11.8% [at 95.5 µM] (inactive),–
Cc1[nH]nc2ccc(-c3cncc(OC[C@@H](N)Cc4c[nH]c5ccccc45)c3)cc12,–,1470 nM (active)
C=CCON=C(C[C@H]1O[C@@H]2O[C@]3(C)CC[C@@H]4[C@H](C)CC[C@@H]([C@H]1C)[C@@]24OO3)[C@H]1O[C@@H]2O[C@]3(C)CC[C@H]4[C@H](C)CC[C@@H]([C@@H]1C)[C@@]24OO3,–,147 nM (active)
O=[N+]([O-])c1c(Cl)c(Cl)cc(Cl)c1Cl,–,38000 nM (active)
CC[C@H]1C=CC=CC[C@@H](C)[C@H](O)[C@@](C)(O)C(=O)[C@@H](C)[C@H](O)[C@@H](C)C(=O)[C@@H](C)[C@H](O)[C@@H](C)C=CC(=O)O[C@@H]2[C@@H](C)[C@H](CC1)O[C@]1(CC[C@H](C)[C@H](C[C@@H](C)O)O1)[C@H]2C,–,233 nM (active)
Cc1ccccc1-n1c(Cn2ncc3c(N)ncnc32)nc2cccc(C)c2c1=O,–,1040 nM (active)
O=C(N[C@H]1CN2CCC1CC2)c1ccc(Cl)cc1,–,1170 nM (active)
CC(=O)[O][Hg][c]1ccccc1,–,827 nM (active)
C[C@H]1CCCC=CC2C[C@H](O)C[C@@H]2[C@H](O)C=CC(=O)O1 (some centres undefined),–,104 nM (active)
O=c1[nH]c2ccc(Cl)cc2c(N[C@@H]2CN3CCC2CC3)c1-c1nc2ccccc2[nH]1,–,293 nM (active)

# From PubChem BioAssay (NCATS)
